Inhibition data for 17 molecules are collected here from ChEMBL document CHEMBL1961873, “Compounds: GSK PKIS; Assays: Nanosyn kinase panel” (2012).

Assay [1] addresses Platelet-derived growth factor receptor beta (Homo sapiens) (UniProt P09619). To be noted: at 1 µM.
Assay [2] addresses Tyrosine-protein kinase FRK (Homo sapiens) (UniProt P42685). Particulars: at 0.1 µM.
Assay [3] shares this target. To be noted: at 1 µM.
Assay [4] addresses Protein-tyrosine kinase 2-beta (Homo sapiens) (UniProt Q14289). To be noted: at 0.1 µM.
Assay [5] has the same target. To be noted: at 1 µM.
The target in assay [6] is Proto-oncogene tyrosine-protein kinase receptor Ret (Homo sapiens) (UniProt P07949). To be noted: at 0.1 µM.
For assay [7] the target is unchanged. Particulars: at 1 µM.
Assay [8] deals with Proto-oncogene tyrosine-protein kinase receptor Ret (Homo sapiens), P07949 [V804L]. To be noted: at 0.1 µM.
For assay [9] the test system is unchanged. Particulars: at 1 µM.
In assay [10] the test system is Proto-oncogene tyrosine-protein kinase receptor Ret (Homo sapiens), P07949 [Y791F]. To be noted: at 0.1 µM.
Sequence of Proto-oncogene tyrosine-protein kinase receptor Ret (Homo sapiens), P07949 [Y791F] (P07949 whole entry Y791F): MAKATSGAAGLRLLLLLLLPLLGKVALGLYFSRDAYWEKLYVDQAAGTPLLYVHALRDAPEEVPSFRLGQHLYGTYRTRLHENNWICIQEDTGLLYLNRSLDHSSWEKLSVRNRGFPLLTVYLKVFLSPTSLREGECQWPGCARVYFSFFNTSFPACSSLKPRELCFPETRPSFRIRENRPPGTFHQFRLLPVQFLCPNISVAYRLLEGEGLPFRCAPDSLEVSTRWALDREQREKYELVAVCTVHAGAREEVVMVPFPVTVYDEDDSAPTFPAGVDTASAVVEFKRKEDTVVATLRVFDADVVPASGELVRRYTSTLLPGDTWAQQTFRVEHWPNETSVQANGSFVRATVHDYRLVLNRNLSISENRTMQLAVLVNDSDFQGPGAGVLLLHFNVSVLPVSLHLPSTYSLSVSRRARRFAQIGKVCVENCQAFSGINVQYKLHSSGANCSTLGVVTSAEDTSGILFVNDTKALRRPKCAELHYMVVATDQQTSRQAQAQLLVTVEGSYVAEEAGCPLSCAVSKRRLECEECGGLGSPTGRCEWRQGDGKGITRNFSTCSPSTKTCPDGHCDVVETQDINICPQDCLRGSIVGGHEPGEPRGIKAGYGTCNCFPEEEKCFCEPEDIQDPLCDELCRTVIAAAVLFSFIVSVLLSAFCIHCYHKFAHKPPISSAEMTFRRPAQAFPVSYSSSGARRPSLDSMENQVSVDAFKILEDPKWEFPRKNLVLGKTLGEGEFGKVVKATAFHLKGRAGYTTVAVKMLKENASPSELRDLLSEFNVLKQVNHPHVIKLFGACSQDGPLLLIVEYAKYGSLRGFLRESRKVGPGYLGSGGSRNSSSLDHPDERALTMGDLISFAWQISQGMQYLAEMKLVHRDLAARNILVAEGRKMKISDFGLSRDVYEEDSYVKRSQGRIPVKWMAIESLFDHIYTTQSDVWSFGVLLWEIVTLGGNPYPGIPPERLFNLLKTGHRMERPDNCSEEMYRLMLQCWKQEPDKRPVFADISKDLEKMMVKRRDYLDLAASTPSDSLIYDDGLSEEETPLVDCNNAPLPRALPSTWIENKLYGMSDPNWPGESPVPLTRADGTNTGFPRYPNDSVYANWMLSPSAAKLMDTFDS

Sequence of Protein-tyrosine kinase 2-beta (Homo sapiens) (Q14289 whole entry, looked up): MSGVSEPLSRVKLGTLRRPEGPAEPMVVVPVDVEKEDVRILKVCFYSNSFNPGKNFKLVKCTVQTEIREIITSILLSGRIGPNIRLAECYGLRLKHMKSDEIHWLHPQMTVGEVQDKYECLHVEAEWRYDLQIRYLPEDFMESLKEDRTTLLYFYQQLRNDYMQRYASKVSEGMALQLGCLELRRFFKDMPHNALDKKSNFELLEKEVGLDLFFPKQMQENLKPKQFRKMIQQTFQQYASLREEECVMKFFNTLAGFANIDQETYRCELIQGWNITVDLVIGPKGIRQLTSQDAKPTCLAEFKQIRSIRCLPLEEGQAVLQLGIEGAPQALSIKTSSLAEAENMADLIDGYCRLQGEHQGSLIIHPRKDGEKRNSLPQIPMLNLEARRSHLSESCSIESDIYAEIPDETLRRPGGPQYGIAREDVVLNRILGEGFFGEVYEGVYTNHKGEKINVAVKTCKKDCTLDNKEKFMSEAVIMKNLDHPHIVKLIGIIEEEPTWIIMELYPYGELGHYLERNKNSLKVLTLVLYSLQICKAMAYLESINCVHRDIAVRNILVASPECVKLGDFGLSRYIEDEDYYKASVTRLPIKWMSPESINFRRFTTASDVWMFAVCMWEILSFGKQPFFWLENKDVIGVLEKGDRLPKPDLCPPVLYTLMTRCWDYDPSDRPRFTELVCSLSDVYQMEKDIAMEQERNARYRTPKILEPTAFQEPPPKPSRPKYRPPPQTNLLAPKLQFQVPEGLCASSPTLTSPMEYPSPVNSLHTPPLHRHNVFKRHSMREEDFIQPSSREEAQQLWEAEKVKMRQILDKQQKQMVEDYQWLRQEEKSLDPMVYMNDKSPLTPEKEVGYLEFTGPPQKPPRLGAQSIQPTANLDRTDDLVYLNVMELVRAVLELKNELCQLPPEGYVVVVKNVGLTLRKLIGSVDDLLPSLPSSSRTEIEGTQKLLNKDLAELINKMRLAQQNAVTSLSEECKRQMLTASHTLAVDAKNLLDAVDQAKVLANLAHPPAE
Sequence of Proto-oncogene tyrosine-protein kinase receptor Ret (Homo sapiens), P07949 [V804L] (P07949 whole entry V804L): as the sequence (P07949 whole entry Y791F) above, with F791Y, V804L counted along it
Sequence of Platelet-derived growth factor receptor beta (Homo sapiens) (P09619 whole entry): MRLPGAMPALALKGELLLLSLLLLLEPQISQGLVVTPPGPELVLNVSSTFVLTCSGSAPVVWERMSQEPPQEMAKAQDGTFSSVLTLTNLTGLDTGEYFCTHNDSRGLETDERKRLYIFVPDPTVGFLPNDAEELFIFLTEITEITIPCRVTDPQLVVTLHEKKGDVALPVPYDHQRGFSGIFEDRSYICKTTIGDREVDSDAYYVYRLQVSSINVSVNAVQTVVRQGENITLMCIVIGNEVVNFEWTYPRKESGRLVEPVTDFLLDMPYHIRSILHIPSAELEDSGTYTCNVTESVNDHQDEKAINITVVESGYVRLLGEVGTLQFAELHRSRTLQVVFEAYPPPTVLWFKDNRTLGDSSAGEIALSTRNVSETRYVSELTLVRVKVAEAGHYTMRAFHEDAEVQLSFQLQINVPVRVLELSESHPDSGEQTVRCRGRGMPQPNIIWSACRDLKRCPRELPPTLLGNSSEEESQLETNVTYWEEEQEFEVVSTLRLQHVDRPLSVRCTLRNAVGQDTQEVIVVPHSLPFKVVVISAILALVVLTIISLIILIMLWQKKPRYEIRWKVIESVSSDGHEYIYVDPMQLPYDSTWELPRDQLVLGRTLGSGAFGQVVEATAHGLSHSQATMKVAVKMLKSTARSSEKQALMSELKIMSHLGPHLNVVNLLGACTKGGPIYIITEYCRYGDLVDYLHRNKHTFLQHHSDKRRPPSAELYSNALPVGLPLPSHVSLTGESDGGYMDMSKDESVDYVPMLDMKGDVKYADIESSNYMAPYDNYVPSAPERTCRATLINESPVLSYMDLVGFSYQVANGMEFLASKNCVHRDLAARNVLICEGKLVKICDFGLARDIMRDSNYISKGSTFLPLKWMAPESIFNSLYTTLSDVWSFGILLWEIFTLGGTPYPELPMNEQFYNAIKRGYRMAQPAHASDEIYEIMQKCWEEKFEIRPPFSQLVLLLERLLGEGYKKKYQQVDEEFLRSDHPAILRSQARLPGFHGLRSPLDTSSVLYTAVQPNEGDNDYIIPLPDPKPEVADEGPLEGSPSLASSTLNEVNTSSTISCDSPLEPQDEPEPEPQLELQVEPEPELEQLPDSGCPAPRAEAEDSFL
Sequence of Proto-oncogene tyrosine-protein kinase receptor Ret (Homo sapiens) (P07949 whole entry): as the sequence (P07949 whole entry Y791F) above, with F791Y counted along it
Sequence of Tyrosine-protein kinase FRK (Homo sapiens) (P42685 whole entry): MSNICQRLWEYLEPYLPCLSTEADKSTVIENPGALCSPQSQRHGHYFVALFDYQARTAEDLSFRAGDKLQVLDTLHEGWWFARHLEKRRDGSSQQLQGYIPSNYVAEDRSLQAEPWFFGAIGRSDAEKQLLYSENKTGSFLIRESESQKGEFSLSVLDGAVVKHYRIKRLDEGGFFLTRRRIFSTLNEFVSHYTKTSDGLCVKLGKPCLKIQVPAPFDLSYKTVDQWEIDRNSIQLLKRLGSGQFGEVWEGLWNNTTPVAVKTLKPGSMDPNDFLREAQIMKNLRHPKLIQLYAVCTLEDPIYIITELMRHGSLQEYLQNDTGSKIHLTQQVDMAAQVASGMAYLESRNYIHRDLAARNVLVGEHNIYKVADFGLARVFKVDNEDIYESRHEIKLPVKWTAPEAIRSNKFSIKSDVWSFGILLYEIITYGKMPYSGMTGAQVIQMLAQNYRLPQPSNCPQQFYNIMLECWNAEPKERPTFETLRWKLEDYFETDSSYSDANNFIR

With `Cc1cc(-c2ccccn2)cc(C)c1/C=C/c1cncc(-c2nn[nH]n2)c1`, the inhibition stood at 13.4% in assay [1]; 1.59% in assay [2]; 4.57% in assay [3]; 3.75% in assay [4]; 13.3% in assay [5]; 5.88% in [6]. Besides, the inhibition in assay [7] amounted to 5.38%; in assay [8], 3.85%; in assay [9], 5.09%; in [10], 5.19%.
Regarding `NS(=O)(=O)c1cccc(-c2cc3ccncc3cc2OCc2ccccc2)c1`, the inhibition worked out at 11.8% in assay [1]; 3.66% in [2]; 1.68% in assay [3]; 6.15% in [6]; 14.3% in assay [7]; 6.02% in assay [8]. The inhibition was 14.3% in assay [9] and 12.6% in [10].
Take `NS(=O)(=O)c1ccc(NC=C2C(=O)Nc3ccc4ncsc4c32)cc1`: the inhibition stood at 89.8% in assay [1]; 4.28% in assay [2]; 4.47% in assay [3]; 21.8% in [4]; 66.8% in assay [5]; 47.7% in assay [6]. Also, the inhibition in assay [7] was 79.9%; in assay [8] it was 59%; in assay [9] it was 78.3%; in [10], 46.1%.
For `CCn1c(-c2nonc2N)nc2ccc(F)cc21`, the inhibition in [1] was 4.28%; in [2], 2.61%; in assay [3], 1.89%; in [6], 6.24%; in assay [7], 5.07%; in [8], 3.33%. In addition, the inhibition in [9] turned out to be 15.8%; in [10] it was 6.33%.
`NC(=O)c1cccc(Nc2nccc(Nc3cccc(F)c3)n2)c1`: the inhibition in [1] is 54.2%; in [2] it was 1.18%; in assay [3] it was 11.8%; in assay [4], 1.12%; in assay [5] it was 25.4%; in [6], -0.62%. For the same molecule, the inhibition in assay [7] turned out to be 26.8%; in assay [8], 1.12%; in assay [9], 13.8%; in assay [10] it was 3.72%.
For the molecule `N#Cc1cccc(Nc2nccc(-c3cnn4ncccc34)n2)c1`, the inhibition in assay [1] is 65.1%; in assay [2], 5.2%; in assay [3], 16%; in [4], 21.6%; in assay [5] it was 71%; in assay [6] it was 8.71%. The inhibition in [7] was 37.4%; in assay [8] it was 6.87%; in [9], 43.8%; in assay [10] it was 7.91%.
Take `Cc1cc(Cl)cc2c1NC(=O)C2=NNc1ccc(S(N)(=O)=O)cc1`: the inhibition in assay [1] was 6.52%; in assay [2], 1.54%; in [3], 3.32%; in [6] it was 2.45%; in [7] it was -0.28%; in assay [8] it was 3.83%. For the same molecule, the inhibition in [9] was 7.51%; in assay [10] it was -0.41%.
As to `Cc1ccc2c(c1)/C(=N/Nc1ccc(S(N)(=O)=O)cc1)C(=O)N2`, the inhibition is 31.7% in assay [1]; -0.61% in assay [2]; 0.7% in assay [3]; 1.76% in assay [4]; 0.28% in assay [5]; 3.85% in assay [6]. Also, the inhibition in [7] was determined as 18.8%; in [8], 7.64%; in [9], 35.4%; in [10], 8.06%.
Regarding `CN1CCN(C(=O)c2ccc(NC(=O)Nc3ccc(N(C)c4ccnc(Nc5ccc(CS(C)(=O)=O)cc5)n4)cc3)cc2)CC1`, the inhibition in assay [1] stood at 79.3%; in [2], 1.47%; in [3] it was 4.04%; in assay [4], 29.2%; in assay [5] it was 88.6%; in [6], 38.8%. The inhibition in assay [7] stood at 76.8%; in assay [8], 27.2%; in assay [9], 67.1%; in [10] it was 60.7%.
Turning to `O=C(Nc1ccc(Oc2ccc3[nH]c(NC(=O)c4ccco4)nc3c2)cc1)Nc1cc(C(F)(F)F)ccc1F`, the inhibition worked out at 58.3% in assay [1]; 0.19% in [2]; 2.9% in assay [3]; 0.95% in assay [4]; 12.9% in [5]; 77.7% in assay [6]. Besides, the inhibition came out at 84.2% in [7], 45.6% in assay [8], 75.7% in [9] and 50.9% in [10].
Take `Cc1ccc(C(=O)NC2CC2)cc1-c1ccc2[nH]ncc2c1`: the inhibition is 6.94% in [1]; -2.56% in [2]; -4.36% in assay [3]; -4.62% in assay [4]; -8.03% in assay [5]; -2.17% in [6]. For the same molecule, the inhibition in assay [7] was -0.48%; in assay [8], -1.65%; in assay [9] it was 0.72%; in assay [10], -3.09%.
Regarding `Nc1nccc(-c2c(-c3ccc(F)cc3)nn3cc(C(F)(F)F)ccc23)n1`, the inhibition in [1] was 2.13%; in [2], -1.38%; in [3], 1.04%; in assay [6], 2.76%; in [7] it was -0.03%; in assay [8], 0.95%. The inhibition in assay [9] was 0.97%; in [10], -0.45%.
In the case of `Cc1ccc(O)cc1Nc1ccnc2ccc(S(C)(=O)=O)cc12`, the inhibition in [1] came out at 84.2%; in assay [2], 89%; in assay [3] it was 95.7%; in [4] it was 15.7%; in assay [5], 41.3%; in assay [6] it was 81.8%. Further, the inhibition was found to be 88.4% in assay [7], 7.62% in [8], 26.6% in assay [9] and 81.3% in assay [10].
For `Oc1cccc(-c2nc(-c3ccccc3)[nH]c2-c2ccncc2)c1`, the inhibition came to 17.1% in [1]; 2.98% in [2]; 16.5% in assay [3]; 7.31% in [4]; 14.2% in assay [5]; 27.4% in assay [6]. Moreover, the inhibition is 72.8% in assay [7], 4.04% in assay [8], 7.21% in assay [9] and 30% in [10].
For `NS(=O)(=O)c1ccc(Nc2cc(-c3cccc(O)c3)n[nH]2)cc1`, the inhibition in [1] stood at 26.1%; in [2] it was 0.88%; in assay [3], 2.04%; in assay [4], 10.7%; in assay [5], 12.3%; in assay [6], 6.46%. Moreover, the inhibition in [7] was found to be 15.5%; in assay [8], 9.69%; in [9] it was 21.3%; in assay [10], 13.4%.
As to `O=C1Nc2ccc(-c3cccnc3)cc2C1=Cc1cc(Br)c(O)c(Br)c1`, the inhibition is 1.84% in [2]; 5.49% in assay [3]; 9.77% in assay [4]; 9.16% in [5]; -0.83% in assay [6]; 7.95% in [7]. The inhibition amounted to 2.79% in [8], 16.2% in assay [9] and 8.02% in assay [10].
Turning to `Cc1ccc2c(-c3ccnc(Nc4cccc(C(F)(F)F)c4)n3)c(-c3ccccc3)nn2n1`, the inhibition in assay [1] was determined as 85.2%; in assay [2], 5%; in assay [3], 30.1%; in [4], 16.5%; in [5], 59.5%; in assay [6], 15.4%. Moreover, the inhibition was 51% in [7], 2.52% in assay [8], 3.3% in [9] and 6.2% in assay [10].

One may read the inhibition as the drop in the measured response relative to a control, in per cent.
